From PubChem
Compounds with a hit are over-represented: about 4% of the library has one in this group of screens.
TWEAK Fn14 block = inhibitors of TWEAK-Fn14 signaling, primary screen, luciferase reporter cells, uHTS; AID 1159606, 2016; inhibition, % at 10 µM; 2% of 360,000 active; TWEAK-stimulated Fn14 reporter cells, luciferase luminescence, 8 h; in the data active means inhibition above about 50%
TROY signal inh = inhibitors of TROY-driven NF-kB signaling, primary screen, Q293 LMP1-TROYcd cells, NF-kB luciferase, uHTS; Q293 LMP1-TROYcd NF-kB luciferase reporter, 4 h; inhibition, % at 10 µM; 0.98% of 360,000 active;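 active means compounds whose plate-normalised and pattern-corrected inhibition of the luciferase reporter signal at the single screening dose is 50% or more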
Peg3 promoter = Peg3 promoter-driven luciferase inhibitors, primary screen, cell-based, HeLa, luciferase luminescence | HeLa PEG-Prom luciferase reporter, overnight | inhibition, % at 20 µM | 1.7% of 360,000 active;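 active means inhibition of at least 50% at 20 µM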
CF NFkB block = inhibitors of PAF-induced NF-kB signaling, primary screen, cell-based, GFP fluorescence, uHTS; KKLEB NF-kB-GFP reporter, GFP fluorescence overnight; inhibition, % at 5 µM; 0.86% of 360,000 active; AID 588850, 2011;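 active means at least 50% inhibition at 5 µM, scaled per plate between neutral and stimulator controls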;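 further: PAF is a Pseudomonas aeruginosa culture filtrate used as stimulus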
HIF-2a block = HIF-2a reporter inhibitors, primary screen, luminescence, 786-0 RCC cells. 786-0 RCC cells HIF-2a reporter, luciferase luminescence, overnight. inhibition, % at 18.8 µM. 0.72% of 360,000 active. AID 624352, 2012;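 active means inhibition of the luminescence signal of 40% or more relative to plate controls, in a single-dose primary screen at 18.75 µM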
KKLEB tox = cytotoxicity in KKLEB CF airway cells, primary screen, cytotoxicity control for CF NF-kB inhibitor project, cell-based, uHTS, fluorescence assay plates. KKLEB CF airway cells viability, ATPlite luminescence, overnight; active compounds read low; cells stimulated with P. aeruginosa culture filtrate. activity change (cytotoxicity), % at 5 µM. 0.36% of 360,000 active. AID 602141, 2011;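 active means corrected activity change at or below -50% at 5 µM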
CF NFkB inh conf = inhibitors of PAF-induced NF-kB signaling, retest, confirmation, cell-based, GFP fluorescence, single concentration | shares compounds with CF NFkB block | KKLEB CF airway cells, overnight | inhibition, % at 5 µM | 64% of 1,300 active | AID 602472, 2012; in the data active means inhibition above about 40%;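 further: stimulus PAF is a Pseudomonas aeruginosa filtrate and not platelet activating factor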
Hits are given with their value; . = inactive; / = not tested or not shown.

SMILES	TWEAK Fn14 block	TROY signal inh	Peg3 promoter	CF NFkB block	HIF-2a block	KKLEB tox	CF NFkB inh conf
Cc1ccc(NC(=O)c2cc(C(=O)c3cc(Cl)ccc3O)cn(-c3ccc(C)cc3)c2=O)cc1	.	.	.	54.6	.	.	56.3
Cc1ccc(C)c(C(=O)CSc2nnnn2C(C)C)c1	.	.	.	.	.	.	/
O=C(CN1CCN(C(=O)c2ccccc2)CC1)Nc1ccccc1	.	.	.	.	.	.	/
O=C(c1cn(-c2ccccc2)nc1-c1ccccc1)n1nnc2ccccc21	.	.	.	.	.	.	/
COc1ccc(-n2cc(-c3ccccc3)c3c(N4CC(C)OC(C)C4)ncnc32)cc1 (stereo not drawn)	.	.	64	82	.	.	72
COc1ccc(NC(=O)OCC(C)C)cc1OC	.	.	.	.	.	.	/
CC(C)(C)CC(C)(C)NC1=CC(=O)OC12CCCCC2	.	.	.	.	.	.	/
CC(C)(C)c1ccc(C(=O)CC(Sc2ccc(Cl)cc2)C(=O)O)cc1 (stereo not drawn)	.	.	.	88.1	.	.	.
CC12CCC(=O)C=C1CCC1C2C(O)CC2(C)C1CCC2(O)C(=O)COC(=O)CCC1CCCC1 (stereo not drawn)	.	.	.	52.8	.	.	.
Cc1ccc(C(=O)NC2CCCc3ccccc32)cc1[N+](=O)[O-] (stereo not drawn)	.	.	.	.	.	.	/
CC1=Nc2ccccc2/C1=C/c1c(C)[nH]c2ccccc12	.	.	90.7	52.9	.	.	.
COc1ccc(Cn2c(N)c(C#N)c3nc4ccccc4nc32)cc1	.	.	.	.	.	.	/
CC(=O)c1c(O)cc(O)c(C(C)=O)c1O	.	59	.	59	.	.	52
O=[N+]([O-])c1cc(S(=O)(=O)N2CCCC2)ccc1OCCOc1ccccc1	.	.	.	50	.	.	.
COc1cc(Cn2ccnc2)c(OC)cc1Cn1ccnc1	.	.	.	.	.	.	/
Cc1ccc2oc(Nc3nc(C)c(C)c(C)n3)nc2c1	.	.	.	.	.	.	/
O=C(Nc1cccc(Cl)c1)Nc1csc([N+](=O)[O-])c1	72	.	.	54	.	.	63
COc1cccc(-c2nc(NCC3CCCO3)c3ccccc3n2)c1O (stereo not drawn)	.	.	.	.	.	.	/
O=C(CN1C(=O)NC2(CCCc3ccccc32)C1=O)c1ccc(F)c(F)c1 (stereo not drawn)	.	.	.	56	.	.	.
Cc1nc([N+](=O)[O-])c(Sc2nc3ccccc3n2C)n1Cc1ccccc1	.	.	.	65.4	.	.	56.1
CCOC(=O)N1CCN(CC(=O)Nc2ccc([N+](=O)[O-])cc2C(=O)Nc2ccccc2F)CC1	.	.	64	67	.	.	.
COc1cc2cccc(OC)c(=O)c2c(O)c1OC	.	.	.	.	.	.	/
CC(C)(CNC(=O)CO/N=C1/C=C2CCC3C(C(O)C[C@@]4(C)C3CC[C@]4(O)C(=O)CO)[C@@]2(C)CC1)C(O)C(=O)O (stereo partly drawn)	.	.	.	69.5	.	.	.
Cn1cc(CCNC(=O)c2ccc3nc(Cc4ccccc4F)oc3c2)cn1	.	.	.	.	.	.	/
O=C1OC(Nc2nc(-c3ccc(F)cc3)cs2)c2ccccc21 (stereo not drawn)	58.9	.	.	52.8	.	.	70.8
